In the supplement of paper PMC7156485 one finds cell number data, which are given here for 40 molecules.

The structures appear in SMILES notation. Values joined by “and” are separate entries in the source; they are usually repeats but may differ in a detail not shown here. Equal values may be shown once. ± gives the standard deviation of the averaged measurements.
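Note: TDF denotes transformed human dermal fibroblasts of mesenchymal origin.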

For this assay, the system named is HCC1569. Kind of assay: cell number relative to DMSO (% of DMSO); higher = more cells (less growth inhibition / toxicity). The settings on record: concentration: 10 µM; 24 h. The gist of the method:
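HCC1569 and TDF cells were seeded at 800 per well in 384-well plates in RPMI with 10% FBS and treated with compounds at 10 µM for 24 h at 37 °C, in triplicate. After fixation in 3.7% formaldehyde, cells were stained with a rabbit anti-H1.0 antibody, an AlexaFluor 647 secondary and DAPI, and six fields per well were imaged at ×10. H1.0 nuclear intensity or cell number is given as percent of the plate control, using the median of replicates, with HCC1569 values smoothed for positional effects.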
With `NC(N)=S` [Thiourea], the cell number came to 100.

In the case of `COc1cc2c(cc1OC)C1C(C)c3ccc(OC)c(OC)c3CN1CC2` (stereo not given) [Corydaline], the cell number is 96.9.

For the molecule `CCC=CCC=CCC=CCC=CCC=CCC=CCCC(=O)O` [Docosahexaenoic acid], the cell number amounted to 99.8 ± 4.3.

`Nc1c(C(=O)O)c2nc3c(C(=O)O)cccc3oc-2cc1=O` [2-amino-3-oxo-3H-phenoxazine-1,9-dicarboxylic acid] registered a cell number of 92.

Regarding `COC(=O)C1=COC(C)C2CN3CCc4c([nH]c5ccccc45)C3CC12` (stereo not given) [Teterahydroalstonine], the cell number was 102.

Molecule `CC1C(=O)OC2CC34C5CC(C(C)(C)C)C36C(OC(=O)C6O)OC4(C(=O)O5)C21O` (stereo not given) [Ginkgolide A] yielded a cell number of 99.6 ± 1.2.

Turning to `Cl.Clc1cccc(Cl)c1NC1=NCCN1` [Clonidine.HCl], the cell number was 103.

In turn, `COc1ccc2c(c1OC)C(=O)OC2C1c2c(cc3c(c2OC)OCO3)CCN1C.Cl` (stereo not given) [Noscapine hydrchloride] gave a cell number of 102.

Regarding `CC1(C)CCC(C)(C)c2cc(C3(c4ccc(C(=O)O)cc4)OCCO3)ccc21`, the cell number is 100.

In the case of `CNCCCC12CCC(c3ccccc31)c1ccccc12.Cl` [Maprotiline hydrochloride], the cell number turned out to be 97.8.

The molecule `CC(=O)OCC1=C(C(=O)[O-])N2C(=O)C(NC(=O)Cc3cccs3)C2SC1.[Na+]` (stereo not given) [Cephalothin sodium] yielded a cell number of 100.

As for `CC(C)c1cccc(O)c(=O)c1` [Hinokitiol], the cell number amounted to 83.8.

As to `Cc1cc2ncc(-c3ccccc3)nc2cc1C`, the cell number was 100.

The molecule `CC1COC2=C1C(=O)C(=O)c1c2ccc2c1CCCC2(C)C` (stereo not given) [Cryptotanshinone] came in with a cell number of 96.6.

Molecule `CCCCCCCCCCCCCCCCCCOCC(COP(=O)([O-])OCC[N+](C)(C)C)OC` (stereo not given) [1-Octadecyl-2-methylglycero-3 PC] came in with a cell number of 105.

Turning to `CCCCCC#CCC(O)C=CC=CC=CC(O)CCCC(=O)O` (stereo not given) [14,15-Dehydroleukotriene B4], the cell number came out at 101.

For `Cc1ccc(S(=O)(=O)N2c3ccccc3Oc3ccccc32)cc1` [10-[(4-methylphenyl)sulfonyl]-10H-phenoxazine], the cell number was found to be 53.5.

As to `C=C1NC(=O)C2=C(CCSC2)N1`, the cell number worked out at 102.

In the case of `N#CC(=Cc1ccc(O)c(O)c1)C(=O)NCc1ccccc1`, the cell number amounted to 95.2.

As to `CC1CCC2(C(=O)O)CCC3(C)C(=CCC4C5(C)CC(O)C(O)C(C)(CO)C5CCC43C)C2C1C` (stereo not given) [Asiatic acid], the cell number was found to be 104.

With `CC(=O)C1CCC2C3CC=C4CC(O)CCC4(C)C3CCC12C` (stereo not given) [Pregnenolone], the cell number is 102.

`OC[C@H]1NC[C@@H](O)[C@@H]1O` [1,4-Dideoxy-1,4-imino-D-arabinitol]: the cell number amounted to 105.

On to `N#CC(=C(N)Sc1ccccc1N)C(C#N)=C(N)Sc1ccccc1N`, for which the cell number is 102 and 101.

For `CCOC(=O)C=Cc1ccc(O)c(OC)c1` [Ferulic acid ethylester], the cell number was 98.3.

Take `N[C@@H](Cc1ccc(O)c(I)c1)C(=O)O` [3-Iodo-L-tyrosine]: the cell number is 108.

For the molecule `O=S(=O)(NCc1ccccn1)c1ccc(Br)c2ccccc12` [4-bromo-N-(2-pyridinylmethyl)-1-naphthalenesulfonamide], the cell number is 99.1.

`CC1(C)SC2C(NC(=O)C(N)c3ccc(O)cc3)C(=O)N2C1C(=O)O` (stereo not given) [Amoxicillin] yielded a cell number of 107.

Consider `COc1c2ccoc2cc2oc(=O)ccc12` [Bergapten], for which the cell number was 97.8.

In turn, `CCC(C)C(CC)C(N)=O` (stereo not given) [2-ethyl-3-methylpentanamide] returned a cell number of 103.

Consider `CN(C)C(=O)N=NC(=O)N(C)C` [N,N,N',N'-Tetramethylazodicarboxamide], for which the cell number is 94.8.

For the molecule `CCC1(O)CC2CN(CCc3c([nH]c4ccccc34)C(C(=O)OC)(c3cc4c(cc3OC)N(C)C3C(O)(C(=O)OC)C(OC(C)=O)C5(CC)C=CCN6CCC43C65)C2)C1.O=S(=O)(O)O` (stereo not given) [Vinblastine sulfate], the cell number was determined as 53.3.

Molecule `N#CC(=Cc1ccc(O)c(O)c1)C(=O)NCCCc1ccccc1` [Tyrphostin AG 555] came in with a cell number of 79.8.

The molecule `COc1cc2c(cc1OC)-c1cc(=Nc3c(C)cc(C)cc3C)n(C)c(=O)n1CC2.Cl` [Trequinsin.HCl] yielded a cell number of 102.

Take `CCCC(CCC)C(=O)[O-].[Na+]` [Valproic acid sodium]: the cell number worked out at 108.

Consider `CC(O)C(=O)C1=Nc2c([nH]c(N)nc2=O)NC1` (stereo not given) [Sepiapterin], for which the cell number came to 105.

In turn, `Cl.O=C(NCCCCN1CCN(c2cccc(Cl)c2Cl)CC1)c1ccc2c(c1)Cc1ccccc1-2` registered a cell number of 93.5.

Take `COc1cc(O)c(C(=O)C=Cc2ccccc2)c(OC)c1` [Flavokawain B]: the cell number was 75.4.

In turn, `COc1ccc(-c2cc(=O)c3ccc(O)cc3o2)cc1` [Pratol] came in with a cell number of 98.5.

With `NC(C(=O)NC1C(=O)N2C(C(=O)O)=C(Cl)CSC12)c1ccccc1` (stereo not given) [Cefaclor], the cell number turned out to be 101.

`CN1CCN(C2=Nc3ccccc3Sc3ccc(Cl)cc32)CC1` [Clothiapine]: the cell number was determined as 103.
